The text below walks through data of PubChem BioAssay.

The source made the active and inactive calls.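 Rule for the calls: active = mean inhibition above 46.5%, the solvent-only control mean plus 3 SD; inactive = the rest.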

As a reminder, the inhibition is the relative decrease from the control value, in per cent.

In the test the target is Nuclear receptor coactivator 2 (Homo sapiens) (UniProt Q15596). Nature of the test: SRC2 coactivator transcriptional activity inhibitors, confirmation, cell-based, luminescence, HEK293, triplicate (AID 652008).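 Note: 0% = DMSO-treated cells and 100% = Gossypol at 36 µM.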 To be noted: HEK293 GAL4-SRC2 luciferase reporter, at 8.9 µM, hits give high values. (Reporter assays use an easily measured gene product as a stand-in for the process of interest.)
Sequence of Nuclear receptor coactivator 2 (Homo sapiens) (Q15596 whole entry, looked up, the tested form may be a part): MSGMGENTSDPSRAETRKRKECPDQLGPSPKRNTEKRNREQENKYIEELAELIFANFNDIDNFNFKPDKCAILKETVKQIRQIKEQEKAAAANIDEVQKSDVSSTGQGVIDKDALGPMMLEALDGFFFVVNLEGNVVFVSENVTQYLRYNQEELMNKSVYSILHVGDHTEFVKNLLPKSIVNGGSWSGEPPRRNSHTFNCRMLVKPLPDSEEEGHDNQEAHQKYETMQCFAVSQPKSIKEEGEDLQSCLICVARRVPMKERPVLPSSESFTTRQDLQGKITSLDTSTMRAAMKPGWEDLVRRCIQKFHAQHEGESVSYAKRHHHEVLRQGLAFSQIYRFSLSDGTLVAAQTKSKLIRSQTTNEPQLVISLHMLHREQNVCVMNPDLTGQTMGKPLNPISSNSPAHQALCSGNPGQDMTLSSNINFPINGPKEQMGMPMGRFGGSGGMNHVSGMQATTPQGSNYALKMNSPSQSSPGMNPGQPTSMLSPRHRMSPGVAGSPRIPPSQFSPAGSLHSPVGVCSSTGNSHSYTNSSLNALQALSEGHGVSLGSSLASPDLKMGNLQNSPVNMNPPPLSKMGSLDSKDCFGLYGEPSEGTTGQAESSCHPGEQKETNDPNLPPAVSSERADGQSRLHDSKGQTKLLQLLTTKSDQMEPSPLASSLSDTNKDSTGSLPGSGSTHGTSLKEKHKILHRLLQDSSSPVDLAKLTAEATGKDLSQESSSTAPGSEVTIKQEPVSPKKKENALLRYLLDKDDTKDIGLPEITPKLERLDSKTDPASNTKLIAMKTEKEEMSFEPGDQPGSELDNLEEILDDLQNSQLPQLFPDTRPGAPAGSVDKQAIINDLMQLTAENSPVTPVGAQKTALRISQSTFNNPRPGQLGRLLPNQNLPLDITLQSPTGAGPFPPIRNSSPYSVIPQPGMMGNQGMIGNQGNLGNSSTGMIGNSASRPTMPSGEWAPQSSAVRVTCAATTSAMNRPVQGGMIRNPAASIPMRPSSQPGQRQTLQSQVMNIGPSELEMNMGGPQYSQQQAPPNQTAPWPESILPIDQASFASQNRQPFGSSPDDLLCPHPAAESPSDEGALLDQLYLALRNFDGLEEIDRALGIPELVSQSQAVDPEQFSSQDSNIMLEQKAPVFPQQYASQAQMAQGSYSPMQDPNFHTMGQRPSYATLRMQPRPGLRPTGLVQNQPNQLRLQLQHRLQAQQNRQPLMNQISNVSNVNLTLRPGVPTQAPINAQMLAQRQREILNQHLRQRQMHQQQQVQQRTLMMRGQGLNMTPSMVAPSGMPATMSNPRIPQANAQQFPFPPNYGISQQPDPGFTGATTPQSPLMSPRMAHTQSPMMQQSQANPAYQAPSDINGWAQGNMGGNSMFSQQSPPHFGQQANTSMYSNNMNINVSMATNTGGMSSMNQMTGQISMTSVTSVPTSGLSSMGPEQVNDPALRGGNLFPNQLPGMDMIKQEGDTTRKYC
As for `C=C1C(=O)[C@]23C[C@H]1CC[C@H]2[C@]1(C)CCC[C@@](C)(C(=O)OC)[C@H]1C[C@@H]3O`, the inhibition is 90.4% (active).

In the case of `O=C(O)CCC(=O)Nc1ccc(NC(=O)c2ccc(Cl)cc2Cl)c(Cl)c1`, the inhibition is -2.71% (inactive).

With `CCOC(=O)C1CCN(S(=O)(=O)c2ccc(NC(=O)OC)cc2)CC1`, the inhibition was -1.21% (inactive).

On to `CC(NC(=O)CCc1nnc(-c2ccc(-c3ccccc3)cc2)o1)c1nc2ccccc2[nH]1` (stereo not given), for which the inhibition is 55.9% (active).

As for `CCc1ccc(-c2nc(CS(=O)CC(=O)NCc3ccccc3)c(C)o2)cc1` (stereo not given), the inhibition was 51.9% (active).

`COc1ccc(Nc2nc(C)nc3c2oc2ccccc23)c(OC)c1`: the inhibition was 4.48% (inactive).

For the molecule `O=C(NC1=NCCS1)C1COc2ccccc2O1` (stereo not given), the inhibition was 47.7% (active).

Consider `c1nnc2c3c4c(sc3ncn12)CCC4`, for which the inhibition was 26.2% (inactive).

Take `CN(c1ccccc1)S(=O)(=O)c1ccc(C(=O)NCc2ccccc2CN2CCCC2)cc1`: the inhibition was -25.8% (inactive).

With `CC(c1nccs1)N(C)C(=O)CCc1nnc(-c2ccc(-c3ccccc3)cc2)o1` (stereo not given), the inhibition was 30.6% (inactive).

On to `CC(=O)C1=CCC(c2ccccc2Cl)N(S(=O)(=O)c2ccc(C)cc2)C1` (stereo not given), for which the inhibition was 15.3% (inactive).

As to `O=[N+]([O-])c1ccc(Sc2nccn2Cc2ccccc2)c([N+](=O)[O-])c1`, the inhibition was 32.1% (inactive).

In the case of `CC(=C\c1ccccc1)/C=C1/SC(=S)N(CCCC(=O)O)C1=O`, the inhibition was 79.2% (active).

Take `COc1ccc2c(n1)Sc1nc3ccccc3nc1N2`: the inhibition was -87.5% (inactive).

As to `CC(C)(C)c1nn(-c2ccccc2)c2[nH]c(=O)c(CNc3ccc4c(c3)OCCO4)cc12`, the inhibition was 3.22% (inactive).

On to `CC(C)(C)c1ccc(OC(=O)Nc2ccc(O)c(C(=O)O)c2)cc1`, for which the inhibition was 30.5% (inactive).

For the molecule `CCc1nnc(NC(=O)c2nc(S(=O)(=O)Cc3ccc(C)cc3)ncc2Cl)s1`, the inhibition is 58.3% (active).

Turning to `CSC1=C(C#N)C(c2ccc3c(c2)OCO3)C2=C(CCCC2=O)N1` (stereo not given), the inhibition is -1.64% (inactive).

Regarding `COc1ccc(/C=C2\SC(=S)N(CCCC(=O)N3CCOCC3)C2=O)cc1`, the inhibition is 35.5% (inactive).

Consider `Cc1ccc2c(c1)N(C(C)C(=O)NCc1ccc3c(c1)OCO3)C(=O)CO2` (stereo not given), for which the inhibition was -19.4% (inactive).

With `O=C(Cn1ncc2c([nH]c3ccccc32)c1=O)NCCc1ccccc1`, the inhibition is 12.2% (inactive).

Consider `CN(/C(=N\S(=O)(=O)c1ccccc1)c1ccccc1)c1ccc(O)cc1`, for which the inhibition is -40.4% (inactive).

On to `Cc1cccc(NC(=S)NNc2ncc(C(F)(F)F)cc2Cl)c1`, for which the inhibition was 11.6% (inactive).

For `Cc1cc(=O)oc2cc(OC(C)C(=O)NCCc3ccc(S(N)(=O)=O)cc3)ccc12` (stereo not given), the inhibition was -12.7% (inactive).

For the molecule `O=C(CCCN1C(=O)/C(=C/c2ccccc2Cl)SC1=S)NNC(=O)c1ccccc1`, the inhibition was 73% (active).

Consider `CC(=O)NN1C(=O)/C(=C\c2ccc(Br)o2)SC1=S`, for which the inhibition was 19.2% (inactive).

As to `O=C(CCl)Nc1ccccc1C(=O)NCc1ccccc1`, the inhibition is 42.9% (inactive).

For the molecule `COC(=O)c1ccc(-c2nc3cc(N)ccc3o2)cc1`, the inhibition was 49.8% (active).

Take `CC(NC(=O)CCc1nnc(-c2ccc(-c3ccccc3)cc2)o1)c1nccs1` (stereo not given): the inhibition was 58.5% (active).

In the case of `CC1(C(=O)NS(=O)(=O)Cc2ccccc2C(F)(F)F)CCN1C(=O)c1ccco1` (stereo not given), the inhibition was -19.7% (inactive).

Consider `COC(=O)CCCNC(=O)CCc1nnc(-c2ccc(-c3ccccc3)cc2)o1`, for which the inhibition is 62.8% (active).

For `CCS(=O)(=O)Nc1ccc(C2=NN(C(=O)c3ccco3)C(c3cccs3)C2)cc1` (stereo not given), the inhibition is -29.7% (inactive).

Turning to `O=C(c1ccc(CS(=O)Cc2ccc(Cl)cc2)o1)N1CCN(c2ccccn2)CC1` (stereo not given), the inhibition was -6.91% (inactive).

Turning to `Cc1ccc(C(=O)c2cnc3ccccc3c2-c2ccccc2)cc1`, the inhibition was 16.4% (inactive).

For `O=C(CSCc1ccc(C(=O)O)cc1)Nc1ccccc1`, the inhibition was -31.5% (inactive).

Take `Cc1nc(=O)c(-c2ccccc2)c(C)n1-c1ccccc1Cl`: the inhibition was -36.8% (inactive).

For the molecule `Cc1cc(C(=O)NNS(=O)(=O)c2cc(C(=O)O)ccc2Cl)c(C)n1-c1ccccc1`, the inhibition is 45.4% (inactive).

With `CC(C)(C)n1nc2c(c1NC(=O)c1cc([N+](=O)[O-])ccc1Cl)CS(=O)(=O)C2`, the inhibition is 47.5% (active).

With `CCC/C(C#Cc1cc(OC)cc(OC)c1)=C1/c2ccccc2C(=O)N1c1ccccc1`, the inhibition was -4.64% (inactive).

`CN(c1ccccc1)S(=O)(=O)c1ccc(Cl)c(C(=O)Nc2ccncc2)c1`: the inhibition is 29.7% (inactive).
